Drawing on PubChem BioAssay (Tox21), this text covers Potency and max response for 18 compounds.

Where “and” joins values, the source holds several entries; their conditions need not be identical. Equal values may be shown once. Inconclusive results are not listed. The source holds several records for some structures; these can differ, active in one and inactive in another. Calls of active or inactive are those of the source. Calls follow the shape of the dose curve; as a rule, active = well fitted curve in the direction sought with a large enough effect in the repeat runs; inconclusive = weak or mixed curves; inactive = no such curve, though single readings can be large; an effect the other way counts as inactive or inconclusive.

Test [1] is described as follows: qHTS RealTime-Glo MT Cell Viability Assay in HepG2 cells - 40 hour (AID 1224870). Also: nearly all actives have a fitted effect of over 50% in size. Also: potency is read from the fitted curve at half-maximal effect. The method in brief: (§1)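 Real-time viability: cells seeded at 600 per well together with NanoLuc and cell-permeant prosubstrate, compounds added after 5 h incubation. Luminescence tracked at 0, 8, 16, 24, 32 and 40 h of exposure.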
The nature of test [2]: A CellTox Green Cytotoxicity Assay to monitor cytotoxicity in HEK293 cells - 40 hour (AID 1224871). Also: nearly all actives have a fitted effect of over 45% in size. Also: potency is read from the fitted curve at half-maximal effect. The method in brief: (§2)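 Tox21 screen in HEK293: membrane-impermeant cyanine dye fluoresces on binding dead-cell DNA; compound pinned 5 h post-seeding, plates held at 37 C, signal read repeatedly through 40 h.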
The nature of test [3]: qHTS RealTime-Glo MT Cell Viability Assay in HEK293 cells - 16 hour (AID 1224872). Also: nearly all actives have a fitted effect of over 50% in size. Also: potency is read from the fitted curve at half-maximal effect. The method in brief:
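HEK293 cells seeded with NanoLuc/prosubstrate reagent, rested 5 h at 37 C, then dosed and kept at 37 C up to 40 h. Nonlytic real-time luminescence from viable cells read at 0, 8, 16, 24, 32 and 40 h.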
In general terms: qHTS replaces the single test concentration by a dilution series.

The nature of test [4]: qHTS RealTime-Glo MT Cell Viability Assay in HepG2 cells - 8 hour (AID 1224873). Also: nearly all actives have a fitted effect of over 55% in size. The method in brief:
as §1

The nature of test [5]: qHTS RealTime-Glo MT Cell Viability Assay in HEK293 cells - 40 hour (AID 1224874). Also: nearly all actives have a fitted effect of over 50% in size. Also: potency is read from the fitted curve at half-maximal effect. Particulars: RealTime-Glo luminescence; max response: stronger effect = lower value. The method in brief:
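HEK293 + NanoLuc + prosubstrate, 600 cells/well; 5 h, 37 C/5% CO2; compound 23 nL in DMSO by pintool; 37 C; luminescence read at 0, 8, 16, 24, 32 and 40 h time points.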

The nature of test [6]: A CellTox Green Cytotoxicity Assay to monitor cytotoxicity in HEK293 cells - 24 hour (AID 1224875). Also: nearly all actives have a fitted effect of over 45% in size. Also: potency is read from the fitted curve at half-maximal effect. The method in brief: as §2
Test [7] can be described thus: A CellTox Green Cytotoxicity Assay to monitor cytotoxicity in HepG2 cells - 16 hour (AID 1224876). Also: nearly all actives have a fitted effect of over 45% in size. Also: potency is read from the fitted curve at half-maximal effect. The method in brief: (§3)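 Measurements at 0, 8, 16, 24, 32 and 40 h of treatment captured CellTox Green fluorescence in HepG2 cells that had been co-plated with reagent and preincubated 5 h at 37 C/5% CO2.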
Test [8] is described as follows: qHTS RealTime-Glo MT Cell Viability Assay in HepG2 cells - 32 hour (AID 1224877). Also: nearly all actives have a fitted effect of over 55% in size. Also: potency is read from the fitted curve at half-maximal effect. In short, it runs like this:
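HepG2 cells (600/well) were dispensed with RealTime-Glo reagents, incubated 5 h at 37 °C, then treated with compounds in DMSO for up to 40 h. Nonlytic NanoLuc luminescence reflecting viable cells was read at each stated time point.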

The nature of test [9]: A CellTox Green Cytotoxicity Assay to monitor cytotoxicity in HepG2 cells - 24 hour (AID 1224878). Also: nearly all actives have a fitted effect of over 45% in size. Also: potency is read from the fitted curve at half-maximal effect. The method in brief:
as §3

The nature of test [10]: A CellTox Green Cytotoxicity Assay to monitor cytotoxicity in HepG2 cells - 40 hour (AID 1224879). Also: nearly all actives have a fitted effect of over 40% in size. Also: potency is read from the fitted curve at half-maximal effect. In short, it runs like this: as §3
% is scaled to controls: 0 for no effect and ±100 for the full control effect.

For the compound `OC[C@H]1O[C@@H]2O[C@H]3[C@H](O)[C@@H](O)[C@@H](O[C@H]4[C@H](O)[C@@H](O)[C@@H](O[C@H]5[C@H](O)[C@@H](O)[C@@H](O[C@H]6[C@H](O)[C@@H](O)[C@@H](O[C@H]7[C@H](O)[C@@H](O)[C@@H](O[C@H]8[C@H](O)[C@@H](O)[C@@H](O[C@H]1[C@H](O)[C@H]2O)O[C@@H]8CO)O[C@@H]7CO)O[C@@H]6CO)O[C@@H]5CO)O[C@@H]4CO)O[C@@H]3CO`, the Potency entry in test [1], in test [2], in test [3], in test [4], in test [6] and in [7] was “inactive” each time. Further, the Potency result in test [8], in test [9] and in [10] was “inactive” throughout. For the same compound, the max response in test [5] was 3.33% (inactive).
Turning to `C/C=C/C(=O)O`, the Potency result in test [1], in [2], in test [3], in [4], in test [6] and in [7] was “inactive” each time. In addition, the Potency entry in test [8], in test [9] and in [10] was “inactive” each time. The max response in test [5] is 2.91% (inactive) and 4.68% (inactive).
Turning to `CC1=CCC(C(C)(C)O)CC1` (stereo not given), the Potency result in test [1], in test [2], in [3], in [4], in [6] and in [8] was “inactive” in each case. Further, the max response in test [5] was 3.53% (inactive) and 0% (inactive). For the same compound, the Potency result in test [7] was “inactive and 19.5 µM (active)”; in [9] it was “inactive and 21.9 µM (active)”; in test [10], “inactive and 21.9 µM (active)”.
Consider `COC(C)COC(C)COC(C)CO` (stereo not given), for which the Potency entry in test [1], in test [2], in test [3], in test [4], in [6] and in [7] was “inactive” throughout. Besides, the Potency entry in [8], in test [9] and in [10] was “inactive” throughout. In test [5], the max response is 0.372% (inactive) and 18.3% (inactive).
Regarding `Nc1ccc(S(=O)(=O)Nc2cnc3ccccc3n2)cc1`, the Potency entry in test [1], in test [2], in test [3], in [4], in test [6] and in [7] was “inactive” in each case. The Potency result in test [8], in [9] and in [10] was “inactive” each time. Moreover, the max response in test [5] was -2.7% (inactive) and 1.7% (inactive).
In the case of `CC(C)(C)NC(=O)[C@H]1CC[C@H]2[C@@H]3CC[C@H]4NC(=O)C=C[C@]4(C)[C@H]3CC[C@]12C`, the Potency result in test [1], in test [2], in test [3], in [4], in [6] and in test [7] was “inactive” throughout. The Potency entry in [8], in [9] and in [10] was “inactive” each time. In test [5], the max response was -25.2% (inactive) and -19.5% (inactive).
Take `CNCCCC12CCC(c3ccccc31)c1ccccc12`: the Potency in test [1] is 38.9 µM (active) and 26.8 µM (active); in [2], 49 µM (active); in test [3], 54.9 µM (active); in [5], 49 µM (active) and 23.9 µM (active); in test [6], 54.9 µM (active); in test [7], 54.9 µM (active) and 26.8 µM (active). Also, the Potency is 43.6 µM (active) and 23.9 µM (active) in [8]; 43.6 µM (active) and 23.9 µM (active) in [9]; 34.7 µM (active) and 23.9 µM (active) in test [10]. In addition, in test [4], the Potency result was “inactive”.
For the compound `CC(=O)CC/C=C(\C)CCC=C(C)C`, the Potency entry in test [1], in [2], in [3], in test [4], in [6] and in test [7] was “inactive” in each case. The Potency entry in test [8], in [9] and in [10] was “inactive” in each case. In test [5], the max response was 1.02% (inactive) and 0.97% (inactive).
For `O=C=Nc1ccc(Cc2ccc(N=C=O)cc2)cc1`, the Potency entry in [1], in test [2], in test [3], in test [4], in test [6] and in test [7] was “inactive” each time. Besides, the Potency entry in test [8], in [9] and in test [10] was “inactive” in each case. For the same compound, in test [5], the max response is -12.4% (inactive) and 1.24% (inactive).
With `O=C(c1ccccc1)c1ccc(O)cc1O`, the Potency result in [1], in test [2], in [3], in [4], in test [6] and in test [7] was “inactive” each time. For the same compound, in [8], the Potency entry was “inactive”. In [5], the max response is -11.1% (inactive) and -19.8% (inactive). Besides, the Potency result in [9] is “inactive and 38.9 µM (active)”; in [10] it was “inactive and 43.6 µM (active)”.
`O=CCc1ccccc1`: the Potency entry in test [1], in test [2], in test [3], in [4], in test [6] and in [7] was “inactive” throughout. For the same compound, the Potency result in [8], in [9] and in [10] was “inactive” throughout. Also, the max response in [5] is 1.86% (inactive) and -0.86% (inactive).
Take `CC(C)OC=O`: the Potency entry in test [1], in test [2], in test [3], in test [4], in test [6] and in test [7] was “inactive” in each case. Moreover, the Potency result in test [8], in [9] and in [10] was “inactive” throughout. Moreover, the max response in test [5] is 5.62% (inactive) and -7.32% (inactive).
Regarding `CCC(C)(O)CCCC(C)C` (stereo not given), the Potency result in [1], in [2], in test [3], in test [4], in test [6] and in test [7] was “inactive” in each case. Further, the Potency result in [8], in test [9] and in [10] was “inactive” throughout. Moreover, in test [5], the max response is 0.571% (inactive) and 1.24% (inactive).
Regarding `Nc1ccc(Cl)cc1Cl`, the Potency result in test [1], in test [2], in test [3], in test [4], in [6] and in [7] was “inactive” throughout. Also, the Potency result in test [8], in test [9] and in [10] was “inactive” in each case. Further, in test [5], the max response was 8.67% (inactive) and 2.84% (inactive).
As for `CCOCCOCCO`, the Potency entry in test [1], in test [2], in test [3], in [4], in test [6] and in test [7] was “inactive” throughout. Moreover, the Potency result in test [8], in [9] and in test [10] was “inactive” each time. The max response in [5] was 10.2% (inactive) and 7.38% (inactive).
On to `O=C(O)c1ccccc1Nc1cccc(C(F)(F)F)c1`, for which the Potency entry in test [1], in test [2], in test [3], in test [4], in [6] and in test [7] was “inactive” throughout. The Potency entry in test [8], in test [9] and in [10] was “inactive” in each case. Further, the max response in test [5] was -19.7% (inactive) and -3.43% (inactive).
`CC(=O)O[C@]1(C(C)=O)CC[C@H]2[C@@H]3C=C(Cl)C4=CC(=O)[C@@H]5C[C@@H]5[C@]4(C)[C@H]3CC[C@@]21C`: the Potency entry in test [1], in [2], in test [4], in test [6], in test [7] and in [8] was “inactive” throughout. For the same compound, the Potency result in test [9] and in test [10] was “inactive” throughout. In addition, the Potency in [3] was 21.9 µM (active) and inactive; in test [5], 21.9 µM (active).
In the case of `Cc1[nH]c(=O)c(C#N)cc1-c1ccncc1`, the Potency entry in test [1], in test [2], in test [3], in test [4], in [6] and in test [7] was “inactive” in each case. Also, the Potency entry in test [8], in test [9] and in test [10] was “inactive” in each case. Moreover, in test [5], the max response was 0.254% (inactive) and -5.73% (inactive).
